According to PubChem BioAssay AID555 (SRMLSC, 2006):
Screen size: about 65,000 compounds; about 320 (0.49%) were called active.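 The calls were made as follows: active = ranked among the strongest by inhibition in the single 10 µM screen, a fixed top-ranked set picked for dose follow-up; inactive = the rest, inconclusive results apart.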 The full list was thinned out, with actives kept by preference.

Tested on: mevalonate kinase [Streptococcus pneumoniae D39]
Experiment: S. pneumoniae MK inhibitors, primary screen, biochemical, PK/LDH-coupled NADH absorbance (AID 555)
Conditions: purified MK, PK/LDH-coupled NADH absorbance 340 nm, at 10 µM, stronger effect = higher value
[1] = measured here: pilot screen replicates

Row | SMILES | inhibition | inhibition [1]
1 | CC(C)c1ccc(O)c(CN2CCN(c3ccccc3)CC2)c1 | 0% (inactive) | –
2 | COC(=O)COc1cc(C)cc2oc(=O)c3c(c12)CCCC3 | 6% (inactive) | –
3 | CCOC(=O)c1c(-c2ccccc2)oc2ccc(OC(=O)N(C)C)cc12 | 0% (inactive) | –
4 | CCN1CCN(C(=O)Cc2coc3cc(C)cc(C)c23)CC1 | 5% (inactive) | –
5 | CN1CCN(Cc2ccccc2C(F)(F)F)CC1 | 6% (inactive) | –
6 | CCC(=NCc1ccco1)c1c(O)n(Cc2ccccc2)c(=O)[nH]c1=O | 12% (inactive) | –
7 | COc1ccc(CN2CCN(c3ccccc3F)CC2)c(OC)c1 | 43% (active) | 1.5%
8 | CC(=NCC1CCCO1)c1c(O)n(-c2ccccc2)c(=O)[nH]c1=O (configuration not stated) | 4% (inactive) | –
9 | COc1ccccc1CN1CCN(C(=O)Cc2ccccc2)CC1 | 53% (active) | 0%
10 | Fc1cccc(F)c1CN1CCN(Cc2c(F)cccc2F)CC1 | 2% (inactive) | –
